Screening results: PubChem, Broad Institute
MITF TRPM1 inh = inhibitors of MITF-driven TRPM1 promoter in melanoma cells. SK-MEL-5 TRPM1 promoter luciferase, 24 h. inhibition, % at 12.5 µM. hit rate 0.83% among 330,000;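 active = mean inhibition across replicates of 60% or more, whatever share of single replicates reaches that level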
PAX8 reporter = lowers PAX8-driven luciferase in RMG-I cells; hit rate 1.2% among 360,000; inhibition, % at 12.6 µM; RMG-I TPO-luciferase reporter, SteadyGlo, 24 h; AID 652154;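 active = mean replicate inhibition at least 60% with every replicate also reaching 60%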;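 note: luciferase light reporting Pax8 driven TPO promoter activity; plate controls were median of neutral control wells for no effect and mitoxantrone controls for full effect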
EBV LMP1 NFkB = inhibitors of Epstein-Barr LMP1-induced NF-kappaB reporter | inhibition, % at 12.5 µM | LMP1-induced NF-kappaB luciferase reporter cells, luminescence | hit rate 0.69% among 350,000 | AID 504558; in the data active = inhibition above about 41%;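 note: 0% = neutral control wells and 100% = reference inhibitor control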
LGR2 antag = inhibitors of bursicon-induced Drosophila LGR2 receptor cAMP signaling; hit rate 0.35% among 380,000; HEK293 LGR2, CRE-luciferase, bursicon-stimulated, 4 h; inhibition, % at 9.99 µM;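 active = drop in luminescence signal, shown as inhibition above about 50% in the replicate tests, limit read from the data, passing the limit was not always enough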;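 note: agonist challenge used bursicon conditioned medium at about half maximal strength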
EWS-Fli inh = EWS/Fli transcriptional activity inhibition; inhibition, % at 12.6 µM; A673 NR0B1-luciferase reporter, viability-normalised; AID 651661; hit rate 0.67% among 350,000;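 active = mean inhibition of at least 50% after viability correction, with every replicate also passing that limit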;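 note: firefly luciferase signal divided by Alamar Blue viability fluorescence both relative to DMSO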
PGC1a acetyl inh = PGC1a acetylation modulation, inhibitor mode; U2OS PGC1a acetylation, AlphaScreen anti-acetyl-lysine; with virally co-expressed GCN5 acetyltransferase; inhibition, % at 15.6 µM; hit rate 0.17% among 350,000; AID 651687;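 active = every replicate shows inhibition of at least 40%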;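 note: 0% = neutral control wells and 100% = positive control wells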
* = called active by the depositor; ! = not active in a repeat. A selection: hits, their analogues and other compounds. The true share with any hit is near 2.2%.

For COC(=O)C1C=CC(OC2OC(COC(C)=O)C(OC(C)=O)C(OC(C)=O)C2OC(C)=O)n2c(=O)n(-c3ccccc3)c(=O)n21 (centres undefined) the results were MITF TRPM1 inh 95*, PAX8 reporter 101*, EBV LMP1 NFkB -4, LGR2 antag inconclusive and EWS-Fli inh -4.
`Nc1nc2c(nnn2C2CC(O)C(CO)O2)c(=O)[nH]1` (centres undefined) gave PAX8 reporter 83*, LGR2 antag -9, EWS-Fli inh -13 and PGC1a acetyl inh 8.
Screening C[C@@H]1CCCCO[C@@H](CN(C)Cc2ccc(C(F)(F)F)cc2)[C@H](C)CN([C@@H](C)CO)C(=O)c2cc(NC(=O)c3ccccc3)ccc2O1 returned PAX8 reporter 32, LGR2 antag 19, EWS-Fli inh 13 and PGC1a acetyl inh -36.
CC(C)CC#Cc1cnc2c(c1)C(=O)N([C@H](C)CO)C[C@H](C)[C@H](CN(C)C(=O)Cc1ccncc1)O2 was read as PAX8 reporter -7, LGR2 antag -4, EWS-Fli inh -8 and PGC1a acetyl inh -1.
For CCc1cccc2sc(N3CCN(C(=O)c4ccc([N+](=O)[O-])o4)CC3)nc12 the results were MITF TRPM1 inh 77*, EBV LMP1 NFkB -44 and PGC1a acetyl inh -9.
Screening COC(=O)C1CCN(C(c2ccc(OC)c(OC)c2)c2sc3nc(C)nn3c2O)CC1 (centres undefined) returned PAX8 reporter -11, EBV LMP1 NFkB 7, LGR2 antag -2 and EWS-Fli inh -3.
For O=C(/C=C/c1ccco1)Oc1cc(Br)cc(/C=N/NC(=O)c2ccccc2O)c1 the results were MITF TRPM1 inh 25, PAX8 reporter 10, EBV LMP1 NFkB 61*, LGR2 antag -8 and EWS-Fli inh -3.
For CC(C)NC(=O)N(C)C[C@H]1OCc2ccccc2-c2c(n(C)c3ccccc23)C(=O)N([C@H](C)CO)C[C@H]1C the results were LGR2 antag 4, EWS-Fli inh 6 and PGC1a acetyl inh 8.
Clc1ccc2nc(-c3ccc4c(c3)OCO4)cn2c1 was read as MITF TRPM1 inh 41, PAX8 reporter 17, EBV LMP1 NFkB 60*, LGR2 antag 86*, EWS-Fli inh 46 and PGC1a acetyl inh 1.
For CCC(C)[C@H](NC(=O)NCc1cccnc1)C(=O)OC (some centres undefined) the results were MITF TRPM1 inh -5, PAX8 reporter 0, EBV LMP1 NFkB 52*, LGR2 antag -2, EWS-Fli inh 20 and PGC1a acetyl inh 3.
For CCOC(=O)C1CCN(c2ncnc3c2cnn3-c2ccc(Cl)cc2)CC1 the results were MITF TRPM1 inh 29, EBV LMP1 NFkB 25 and LGR2 antag -33.
For CC[C@@]1(O)C(=O)OCc2c1cc1n(c2=O)Cc2cc3c(CN(C)C)c(O)ccc3nc2-1 the results were MITF TRPM1 inh 79*, PAX8 reporter 102*, EBV LMP1 NFkB 75*, LGR2 antag 97* and EWS-Fli inh 63*.
`O=C(C[C@@H]1CC[C@H](NC(=O)c2cccnc2)[C@@H](CO)O1)NCc1ccncn1` gave PAX8 reporter 2, LGR2 antag 7, EWS-Fli inh 1 and PGC1a acetyl inh 1.
For CN(C)CCCN(C(=O)c1cc(-c2cccs2)nc2ccccc12)c1nc2ccc(F)cc2s1 the results were MITF TRPM1 inh 87*, PAX8 reporter 23, EBV LMP1 NFkB -61, LGR2 antag 0 and EWS-Fli inh 15.
`CN(C)CCN(C(=O)CCS(=O)(=O)c1ccccc1)c1nc2c(F)cccc2s1` gave MITF TRPM1 inh -12, PAX8 reporter 7, EBV LMP1 NFkB -1, LGR2 antag -10, EWS-Fli inh 6 and PGC1a acetyl inh -7.
O=C(NCC[C@@H]1CC[C@H](NC(=O)C2CC2)[C@H](CO)O1)Nc1ccc(C(F)(F)F)cc1 was read as PAX8 reporter -15, LGR2 antag 7, EWS-Fli inh -3 and PGC1a acetyl inh -2.
COc1cc(-c2cc(-c3ccccc3)nc(SCC(=O)Nc3nccs3)c2C#N)cc(OC)c1OC was read as MITF TRPM1 inh 6, EBV LMP1 NFkB -6 and PGC1a acetyl inh -4.
Screening Clc1ccc2c(N/N=C/c3cccc(Br)c3)ccnc2c1 returned MITF TRPM1 inh 83*, PAX8 reporter 0, EBV LMP1 NFkB -77 and LGR2 antag -7.
Screening C[C@H](CO)N1C[C@H](C)[C@@H](CN(C)C(=O)NC2CCCCC2)Oc2ccc(NC(=O)Cn3cnnn3)cc2CC1=O returned PAX8 reporter 8, LGR2 antag -5, EWS-Fli inh -14 and PGC1a acetyl inh -3.
`CCC(C)NS(=O)(=O)c1ccc(NC(=O)C(Sc2ccccc2)c2ccccc2)cc1` (centres undefined) gave MITF TRPM1 inh 7, PAX8 reporter 38, EBV LMP1 NFkB -9, LGR2 antag 30 and EWS-Fli inh 24.
C[C@H](CO)N1C[C@H](C)[C@H](CN(C)CC2CC2)OCc2cnnn2CCCC1=O was read as PAX8 reporter -3, LGR2 antag -3, EWS-Fli inh -4 and PGC1a acetyl inh -1.
For CCOc1ccc(/C=C2\SC(=S)N(CCC(=O)O)C2=O)cc1 the results were MITF TRPM1 inh 85*, PAX8 reporter -6, EBV LMP1 NFkB 47*, LGR2 antag -37, EWS-Fli inh 73* and PGC1a acetyl inh 8.
For CN1C(=O)c2cc(NC(=O)c3cccc(Cl)c3)ccc2OC[C@H]2O[C@H](CC(=O)NC3CCCCC3)CC[C@@H]21 the results were PAX8 reporter 70*, LGR2 antag -6, EWS-Fli inh 0 and PGC1a acetyl inh -11.
O=S(=O)(CC(CN1CCCCC1)N1CCCCC1)c1ccccc1 (centres undefined) was read as MITF TRPM1 inh 47, PAX8 reporter 64*, EBV LMP1 NFkB 25, LGR2 antag 9, EWS-Fli inh -5 and PGC1a acetyl inh 12.
`O=C(Nc1ccccc1F)N1C[C@H]2[C@@H](c3ccccc31)[C@@H](CO)N2C(=O)Cc1ccccc1` gave PAX8 reporter -31, LGR2 antag -28, EWS-Fli inh -38 and PGC1a acetyl inh -8.
For COc1cc(/C=C2\COC/C(=C\c3ccc(O)c(OC)c3)C2=O)ccc1O the results were MITF TRPM1 inh 79*, PAX8 reporter 53, EBV LMP1 NFkB 24, EWS-Fli inh 77* and PGC1a acetyl inh -90.
CC1CCCC(NC(=O)CSc2ccc(F)cc2)C1C (centres undefined) was read as MITF TRPM1 inh -9, PAX8 reporter -10, EBV LMP1 NFkB -3, LGR2 antag 9, EWS-Fli inh 0 and PGC1a acetyl inh 2.
For O=S(=O)(Nc1cccc2ncccc12)c1cccs1 the results were MITF TRPM1 inh 84*, EBV LMP1 NFkB 24 and PGC1a acetyl inh -47.
